Experimental findings from PubChem BioAssay are described below.

The nature of assay [1]: enhancers of glutamate uptake in motor neurons, MN-1 cell line (AID 1612).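 Note: tested at 1 µM final; 0% = mean of DMSO vehicle wells on each plate; positive means more glutamate uptake than control and negative means less.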 To be noted: MN-1 motor neuron cells, stronger effect = higher value.
Assay [2] is described as follows: reducers of polyQ inclusions in PC12 cells, cell-based, NGF-treated PC12, GFPQ80 (AID 1614).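 Note: lower means fewer inclusions and 0 means no inclusions at all.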 The settings on record: PC12 NGF-treated GFP-polyQ80 inclusion reduction.
The nature of assay [3]: suppressors of polyglutamine aggregation in yeast, 75Q-TubH (AID 1616). To be noted: S. cerevisiae 75Q-TubH polyglutamine aggregation suppression; stronger effect = higher value.
The nature of assay [4]: circadian clock period modulators, cell-based, LOPAC library, luminescence reporter (AID 2774).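 Note: values are relative to mean of DMSO wells on each plate.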 To be noted: circadian reporter cells, at 7 µM, actives lie on both sides.
A short description of assay [5]: hESC survival regulators, cell-based (AID 493140).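 Note: cells exposed to compounds for four days before counting.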 To be noted: human embryonic stem cell survival screen; stronger effect = higher value.

Structures are written as SMILES. Several values for one entry are separate records, joined by “and”; a condition that tells them apart may be missing. Identical values can stand only once. Activity calls are given as the source filed them. The rule behind the calls is not given here.

In the case of `CCn1cc(C(=O)O)c(=O)c2cc(F)c(N3CCNC(C)C3)c(F)c21` (centres undefined), the glutamate uptake change in assay [1] was -4.22%. Also, the inclusion score in assay [2] turned out to be 2. In addition, in assay [3], the aggregation suppression score amounted to 1.06. In addition, the period change in assay [4] is -0.015 h (inactive). Also, the survival in assay [5] is 17.1 (inactive).

Take `CS(=O)(=O)Nc1ccc([N+](=O)[O-])cc1Oc1ccccc1`: the glutamate uptake change in assay [1] was -10.7%. Besides, the inclusion score in assay [2] was 2. In assay [3], this compound had an aggregation suppression score of 0.728. Also, in assay [4], the period change was 0.17 h (inactive). Also, the survival in assay [5] is 16.8 (inactive).

Turning to `CN(C)CCOC(=O)COc1ccc(Cl)cc1`, the glutamate uptake change in assay [1] was -7.05%. The same compound registered an inclusion score in assay [2] of 2. The compound further came in with an aggregation suppression score in assay [3] of 1.56. The period change in assay [4] is -0.09 h (inactive). The survival in assay [5] is 8.75 (inactive).

Turning to `Cn1cnc2c1c(=O)[nH]c(=O)n2C`, the glutamate uptake change in assay [1] is -19.3%. Moreover, the inclusion score in assay [2] was found to be 1.5. This compound also gave an aggregation suppression score in assay [3] of 1.09. The period change in assay [4] was -0.055 h (inactive). The survival in assay [5] is 3.33 (inactive).

As for `CCN(CC)CCNC(=O)c1cc(S(C)(=O)=O)ccc1OC`, in assay [1], the glutamate uptake change was -0.98%. The compound also had an inclusion score in assay [2] of 2. In addition, the aggregation suppression score in assay [3] came out at 1.49. In addition, the period change in assay [4] is 0.15 h (inactive). The survival in assay [5] was 16.2 (inactive).

For `CCN(CC)CCOCCOC(=O)C1(c2ccccc2)CCCC1`, the glutamate uptake change in assay [1] was determined as 7.48%. The same compound had an inclusion score in assay [2] of 1.5. The aggregation suppression score in assay [3] is 1.37. Further, the period change in assay [4] is 0.125 h (inactive). Moreover, the survival in assay [5] was 5.08 (inactive).

Consider `CCCCNc1ccc(C(=O)OCCN(C)C)cc1`, for which the glutamate uptake change in assay [1] was found to be 5.32%. The inclusion score in assay [2] stood at 2. In assay [3], this compound displayed an aggregation suppression score of 1.05. Moreover, the period change in assay [4] was 0.035 h (inactive). Moreover, the survival in assay [5] was 12.4 (inactive).

Take `CC[N+](CC)(CC)CCOc1cccc(OCC[N+](CC)(CC)CC)c1OCC[N+](CC)(CC)CC`: the glutamate uptake change in assay [1] was found to be 40.5%. The inclusion score in assay [2] was 2. The compound further displayed an aggregation suppression score in assay [3] of 1.15. In assay [4], the period change is 0 h (inactive). Besides, the survival in assay [5] was 28.5 (inactive).

`CN1CCN(CC(=O)N2c3ccccc3C(=O)Nc3cccnc32)CC1`: the glutamate uptake change in assay [1] was -10.6%. Moreover, the inclusion score in assay [2] was 2.5. This compound also came in with an aggregation suppression score in assay [3] of 1.19. Besides, the period change in assay [4] is 0.09 h (inactive). Besides, the survival in assay [5] is 8.33 (inactive).

Regarding `CC(C)NNC(=O)c1ccncc1`, in assay [1], the glutamate uptake change was -13.1%. Further, the inclusion score in assay [2] was found to be 2. The compound further came in with an aggregation suppression score in assay [3] of 1.22. Moreover, the period change in assay [4] was 0.33 h (inactive). In addition, in assay [5], the survival is 24.2 (inactive).

For the compound `CN(C)C(=O)Oc1cccc([N+](C)(C)C)c1`, in assay [1], the glutamate uptake change is -18.8% and 13.6%. In assay [2], the inclusion score was determined as 2. Moreover, the aggregation suppression score in assay [3] was 0.695 and 1.29. For the same compound, in assay [4], the period change is 0.06 h (inactive). The survival in assay [5] is 12.1 (inactive).

Regarding `C#CCN(C)Cc1ccccc1`, the glutamate uptake change in assay [1] was -1.37%. The compound also displayed an inclusion score in assay [2] of 2. This compound came in with an aggregation suppression score in assay [3] of 1.43. Further, the period change in assay [4] was 0.06 h (inactive). For the same compound, the survival in assay [5] is 31.2 (inactive).

For the compound `NC(=O)c1ncn([C@@H]2O[C@H](CO)[C@@H](O)[C@H]2O)c1O`, the glutamate uptake change in assay [1] worked out at 20.3%. The compound also came in with an inclusion score in assay [2] of 2. This compound also returned an aggregation suppression score in assay [3] of 0.757. In addition, the period change in assay [4] is -0.05 h (inactive).

For `O=C(O)c1cccnc1Nc1cccc(C(F)(F)F)c1`, in assay [1], the glutamate uptake change was 6.09%. This compound registered an inclusion score in assay [2] of 1. This compound also displayed an aggregation suppression score in assay [3] of 0.0604. The period change in assay [4] is 0.085 h (inactive). Further, the survival in assay [5] was 22.6 (inactive).

With `CCCCN(CCCC)CCCOC(=O)c1ccc(N)cc1`, in assay [1], the glutamate uptake change was -0.54%. This compound showed an inclusion score in assay [2] of 2. This compound also showed an aggregation suppression score in assay [3] of 1.28. Further, the survival in assay [5] is 2.17 (inactive).

As to `CCN(CC)C(=O)N1CCN(C)CC1`, the glutamate uptake change in assay [1] is -11.4%. The compound further displayed an inclusion score in assay [2] of 2. The compound further registered an aggregation suppression score in assay [3] of 1.44. The survival in assay [5] was 18.8 (inactive).

With `COc1ccc(CCN(C)CCCC(C#N)(c2ccc(OC)c(OC)c2)C(C)C)cc1OC` (centres undefined), the glutamate uptake change in assay [1] stood at 24.7%. This compound came in with an inclusion score in assay [2] of 2. In addition, the aggregation suppression score in assay [3] was 1.45. The period change in assay [4] is 0.12 h (inactive). Also, in assay [5], the survival is 22.4 (inactive).

With `Nc1nc2c(c(=O)[nH]1)N(C=O)C(CNc1ccc(C(=O)N[C@@H](CCC(=O)O)C(=O)O)cc1)CN2` (some centres undefined), the glutamate uptake change in assay [1] was -0.12%. In assay [2], this compound showed an inclusion score of 1.5. In addition, the aggregation suppression score in assay [3] was 2.31. Moreover, the survival in assay [5] is 8.17 (inactive).

`CC[C@]12CCCN3CCc4c(n(c5ccccc45)C(=O)C1)[C@@H]32`: the glutamate uptake change in assay [1] is -6.74%. The inclusion score in assay [2] came to 2. This compound displayed an aggregation suppression score in assay [3] of 1.73. Moreover, the survival in assay [5] is 2 (inactive).

In the case of `Nc1ccc(S(=O)(=O)Nc2cnc3ccccc3n2)cc1`, the glutamate uptake change in assay [1] was determined as 6.13%. The inclusion score in assay [2] stood at 2. In assay [3], this compound yielded an aggregation suppression score of 1.52. Further, the survival in assay [5] was 3.75 (inactive).

As to `Nc1ccc(S(=O)(=O)Nc2ccccn2)cc1`, the glutamate uptake change in assay [1] is -8.49%. The compound further registered an inclusion score in assay [2] of 2. Further, the aggregation suppression score in assay [3] is 1.05. The survival in assay [5] is 9.08 (inactive).

On to `Nc1ccc(S(=O)(=O)NC(=O)c2ccccc2)cc1`, for which the glutamate uptake change in assay [1] was -23.6%. Moreover, the inclusion score in assay [2] worked out at 2. Moreover, the aggregation suppression score in assay [3] came to 1.16. In addition, the survival in assay [5] is 3 (inactive).

On to `Cc1c(NC(=O)c2cccnc2)c(=O)n(-c2ccccc2)n1C`, for which the glutamate uptake change in assay [1] was -15.2%. Moreover, the inclusion score in assay [2] is 2. In assay [3], the aggregation suppression score came to 1.3. Also, the survival in assay [5] was 16.6 (inactive).

For `CN(C)CCC(c1ccccc1)c1ccccn1` (centres undefined), the glutamate uptake change in assay [1] is 24.1%. The inclusion score in assay [2] is 2. This compound gave an aggregation suppression score in assay [3] of 1.23. Moreover, the period change in assay [4] was -0.08 h (inactive). Moreover, the survival in assay [5] is 15 (inactive).

As to `COc1cnc(NS(=O)(=O)c2ccc(N)cc2)nc1`, the glutamate uptake change in assay [1] was -0.58%. This compound also gave an inclusion score in assay [2] of 2. In assay [3], this compound registered an aggregation suppression score of 1.45. The survival in assay [5] was 4.42 (inactive).

For `COc1ccc(CN(CCN(C)C)c2ccccn2)cc1`, in assay [1], the glutamate uptake change stood at 0.17%. In assay [2], this compound came in with an inclusion score of 2. This compound also displayed an aggregation suppression score in assay [3] of 1.48. Further, the period change in assay [4] was 0.06 h (inactive). In assay [5], the survival is 21.9 (inactive).

With `Cc1nnc(NS(=O)(=O)c2ccc(N)cc2)s1`, the glutamate uptake change in assay [1] came out at 17.5%. The same compound came in with an inclusion score in assay [2] of 2. The aggregation suppression score in assay [3] is 1.24. Further, the survival in assay [5] was 5.75 (inactive).

With `O=C(O)c1ccccc1C(=O)Nc1ccc(S(=O)(=O)Nc2nccs2)cc1`, the glutamate uptake change in assay [1] was found to be 2.49%. This compound showed an inclusion score in assay [2] of 2. The compound further gave an aggregation suppression score in assay [3] of 1.17. In addition, the survival in assay [5] is 11.2 (inactive).

As for `CCN(CC)CCNC(=O)COc1ccc(OC)cc1`, the glutamate uptake change in assay [1] worked out at 0.53%. In assay [2], the inclusion score is 2. Moreover, the aggregation suppression score in assay [3] was 1.23. Further, the survival in assay [5] was 49.8 (inactive).

For `COc1c2occc2c(OC)c2c(=O)cc(C)oc12`, the glutamate uptake change in assay [1] was -7.03%. This compound displayed an inclusion score in assay [2] of 2. In addition, the aggregation suppression score in assay [3] amounted to 0.597. The survival in assay [5] is 22.1 (inactive).

As to `CN(C)CCOC(=O)C(c1ccccc1)C1(O)CCCC1` (centres undefined), the glutamate uptake change in assay [1] was -0.32%. The compound also had an inclusion score in assay [2] of 2. This compound also showed an aggregation suppression score in assay [3] of 1.32. For the same compound, the survival in assay [5] is 12.5 (inactive).

Turning to `CCN1CCCC(OC(=O)C(c2ccccc2)c2ccccc2)C1` (centres undefined), the glutamate uptake change in assay [1] came to 7.33%. The inclusion score in assay [2] is 1.5. Besides, the aggregation suppression score in assay [3] was determined as 1.15. Further, the survival in assay [5] was 12 (inactive).
